Active and inactive are the calls of the source. Unless noted, no rule for the calls is given here.
Tests used:
[1] = HepG2 liver cancer cell viability effects, profiling panel, resazurin fluorescence, 24 h, PK04 Diversity Set (AID 1172); conditions: higher = more signal
[2] = basal S. cerevisiae growth modulation, no modifier, primary screen, OD600, strain BY4716, 24 h, basal condition (AID 1173); conditions: OD600, 24 h, higher = more signal, called active from +8 up or from −8 down
[3] = MM1S myeloma cell viability, profiling panel, resazurin fluorescence, basal, 24 h, PK04 Diversity Set (AID 1174); conditions: higher = more signal, called active from +8 up or from −8 down;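 also: MM1S multiple myeloma cell line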
[4] = biological target: Dihydroorotate dehydrogenase (quinone), mitochondrial (Plasmodium falciparum (isolate 3D7)) (UniProt Q08210); test: PfDHODH enzyme inhibitors, primary screen, biochemical, C-terminal His tag, absorbance 600 nm (AID 1175); conditions: DCIP absorbance 600 nm, higher = more signal, called active from +8 up or from −8 down;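 also: recombinant parasite enzyme with a five histidine tag at its C terminus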
Sequence of Dihydroorotate dehydrogenase (quinone), mitochondrial (Plasmodium falciparum (isolate 3D7)) (Q08210 whole entry, looked up): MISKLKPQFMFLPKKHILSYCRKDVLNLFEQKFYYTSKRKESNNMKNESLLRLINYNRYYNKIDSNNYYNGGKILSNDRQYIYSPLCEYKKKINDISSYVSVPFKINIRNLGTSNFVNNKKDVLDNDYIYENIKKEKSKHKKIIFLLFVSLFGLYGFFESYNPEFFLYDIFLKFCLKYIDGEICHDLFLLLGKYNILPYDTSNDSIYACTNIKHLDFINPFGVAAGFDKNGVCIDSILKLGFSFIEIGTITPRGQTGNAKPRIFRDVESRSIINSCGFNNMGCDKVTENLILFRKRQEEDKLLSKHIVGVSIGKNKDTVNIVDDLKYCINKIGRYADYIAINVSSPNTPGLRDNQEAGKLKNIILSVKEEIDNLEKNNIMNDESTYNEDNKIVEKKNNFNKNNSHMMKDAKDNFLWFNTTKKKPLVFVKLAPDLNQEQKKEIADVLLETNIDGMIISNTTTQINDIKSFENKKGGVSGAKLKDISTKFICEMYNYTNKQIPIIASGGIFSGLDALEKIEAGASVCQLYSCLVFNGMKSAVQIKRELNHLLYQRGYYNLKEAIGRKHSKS

[5] = P. aeruginosa biofilm formation inhibitors, primary screen, strain PAO1, LB-PBS medium, absorbance 600 nm (AID 1176); conditions: P. aeruginosa PAO1 growth/biofilm, A600, 12 h; higher = more signal
[6] = S. cerevisiae RM11-1a growth modifiers, primary screen, strain RM11-1a, OD600, basal, 24 h (AID 1177); conditions: OD600, 24 h, higher = more signal, called active from +8 up or from −8 down;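 also: cultures grown under basal conditions with no added stressor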
[7] = E. coli acrAB mutant growth effects, primary screen, E. coli filamentation inducers, strain DRC39, OD650, 24 h (AID 1178); conditions: higher = more signal, called active from +8 up or from −8 down;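 also: growth measured as culture turbidity by optical density at 650 nm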
[8] = E. coli acrAB mutant growth effects, primary screen, E. coli filamentation inducers, strain DRC39, OD650, 48 h (AID 1179);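 also: screen aims at cell division blockers that make cells filament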; conditions: E. coli DRC39 delta-acrAB growth, higher = more signal, called active from +8 up or from −8 down
[9] = RPMI8226 myeloma cell viability, profiling panel, resazurin fluorescence, basal, 24 h, PK04 Diversity Set (AID 1180); conditions: higher = more signal;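 also: RPMI8826 multiple myeloma cell line at 5000 cells per well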
[10] = biological target: E3 ubiquitin-protein ligase XIAP (Homo sapiens) (UniProt P98170); test: XIAP binders, primary screen, biophysical, small-molecule microarray, fluorescence 635 nm (AID 1181); conditions: small-molecule microarray binding, higher = more signal;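 also: score merges 667 nm emission and signal to noise over triplicate slides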
Sequence of E3 ubiquitin-protein ligase XIAP (Homo sapiens) (P98170 whole entry, looked up): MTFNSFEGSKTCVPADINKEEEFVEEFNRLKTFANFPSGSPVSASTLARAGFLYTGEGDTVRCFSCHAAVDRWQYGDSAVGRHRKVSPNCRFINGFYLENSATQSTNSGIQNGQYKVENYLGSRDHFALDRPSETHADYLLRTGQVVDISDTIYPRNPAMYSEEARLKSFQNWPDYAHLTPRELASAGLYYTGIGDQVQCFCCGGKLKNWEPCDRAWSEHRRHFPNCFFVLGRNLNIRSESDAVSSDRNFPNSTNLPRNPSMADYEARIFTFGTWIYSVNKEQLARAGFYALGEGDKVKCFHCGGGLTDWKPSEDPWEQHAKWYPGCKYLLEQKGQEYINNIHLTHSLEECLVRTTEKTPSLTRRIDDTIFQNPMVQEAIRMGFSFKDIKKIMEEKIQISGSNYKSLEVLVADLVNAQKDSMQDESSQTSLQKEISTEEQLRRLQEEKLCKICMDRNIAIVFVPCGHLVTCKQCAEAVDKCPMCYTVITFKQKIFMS

[11] = tested on: XIP peptide (Xip251-270) binding; test: small-molecule binders of XIP peptide, primary screen, biochemical, small-molecule microarray, fluorescence 635/667 nm, 0.1 µg/mL protein (AID 1182); conditions: fluorescent protein binding, 635 nm, higher = more signal, called active from +8 up or from −8 down
XIP peptide (Xip251-270) = test: small-molecule binders of XIP peptide, primary screen, biochemical, small-molecule microarray, fluorescence 635/667 nm, 0.5 µg/mL protein (AID 1183); conditions: small-molecule microarray binding, fluorescence 635 nm; higher = more signal
[12] = Plasmodium falciparum growth inhibition, primary screen, strain 3D7, DAPI fluorescence, 100 nL (AID 1184);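 also: parasites grown inside human red blood cells in medium with human serum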; conditions: P. falciparum 3D7 growth, 3 d, higher = more signal
[13] = biological target: Homeobox protein Hox-A13 (Mus musculus) (UniProt Q62424); test: inhibitors of HoxA13-DNA binding, primary screen, biochemical, fluorescence polarization, labeled oligonucleotide (AID 1185); conditions: 15 min, higher = more signal, called active from +8 up or from −8 down
Sequence of Homeobox protein Hox-A13 (Mus musculus) (Q62424 whole entry, looked up): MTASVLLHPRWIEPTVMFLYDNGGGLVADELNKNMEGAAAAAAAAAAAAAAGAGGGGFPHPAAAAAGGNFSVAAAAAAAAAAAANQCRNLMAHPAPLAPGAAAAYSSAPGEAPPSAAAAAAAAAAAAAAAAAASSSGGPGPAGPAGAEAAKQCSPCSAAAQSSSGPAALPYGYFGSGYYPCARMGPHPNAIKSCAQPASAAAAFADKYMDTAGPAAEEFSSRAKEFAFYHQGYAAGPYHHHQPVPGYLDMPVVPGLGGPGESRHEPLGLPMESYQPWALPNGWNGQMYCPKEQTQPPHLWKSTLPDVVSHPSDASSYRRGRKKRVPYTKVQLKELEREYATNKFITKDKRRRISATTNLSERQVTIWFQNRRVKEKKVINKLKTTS

[14] = inhibitors of hydroxyurea-induced Chk1 phosphorylation, primary screen, imaging, HeLa, phospho-Chk1 antibody, percent positive cells (AID 1186); conditions: hydroxyurea-induced phospho-Chk1 immunofluorescence imaging, higher = more signal
[15] = inhibitors of hydroxyurea-induced Chk1 phosphorylation, primary screen, imaging, HeLa, phospho-Chk1 nuclear intensity (AID 1187); conditions: hydroxyurea-induced phospho-Chk1 immunofluorescence imaging, higher = more signal

COCCOC(=O)N1C(=O)[C@@]2(c3cc(C#Cc4ccc(OC)cc4)ccc31)[C@H](c1ccc(O)cc1)N1[C@H](c3ccccc3)[C@H](c3ccccc3)OC(=O)[C@H]1[C@@H]2C(=O)Nc1nc2ccccc2s1
z-score [1]: -0.719
z-score [2]: -0.442 (inactive)
z-score [3]: -0.72 (inactive)
composite z-score [4]: -0.455 (inactive)
z-score [5]: 0.819 (inactive)
z-score [6]: 0.363 (inactive)
z-score [7]: -0.184 (inactive)
z-score [8]: -0.0404 (inactive)
z-score [9]: -0.61
composite z-score [10]: 0.0345
composite z-score [11]: 0.691 (inactive)
composite z-score (XIP peptide (Xip251-270)): 0.641
z-score [12]: -0.0098
z-score [13]: -0.183 (inactive)
z-score [14]: -0.233 (inactive)
z-score [15]: -0.215 (inactive)

COc1ccc([Si](C)(C)[C@@H]2[C@@H](CC(=O)N3CCC[C@H]3CO)O[C@]3(C(=O)N(Cc4cccc(I)c4)c4ccccc43)[C@H]2C)cc1
z-score [1]: -2.43
z-score [2]: -0.91 (inactive)
z-score [3]: -3.49 (inactive)
composite z-score [4]: 0.447 (inactive)
z-score [5]: 0.483 (inactive)
z-score [6]: 1.07 (inactive)
z-score [7]: -1 (inactive)
z-score [8]: -1.05 (inactive)
z-score [9]: -4.92
composite z-score [10]: 0.189
composite z-score [11]: 0.302 (inactive)
composite z-score (XIP peptide (Xip251-270)): 0.572
z-score [12]: -2.28
z-score [13]: -3.72 (inactive)
z-score [14]: -0.198 (inactive)
z-score [15]: -0.353 (inactive)

C=CCOC(=O)[C@H]1[C@@H]2C(=O)O[C@@H](c3ccccc3)[C@@H](c3ccccc3)N2[C@@H](c2ccc(OCCOC(=O)[C@@H]3C[C@@H]4C(=O)N5CCC[C@H]5C(=O)N4[C@@H]3c3cccc(OCCO)c3)cc2)[C@]12C(=O)Nc1ccc(I)cc12
z-score [1]: -0.536
z-score [2]: 0.509 (inactive)
z-score [3]: -0.424 (inactive)
composite z-score [4]: -0.49 (inactive)
z-score [5]: 3.85 (inactive)
z-score [6]: 1.29 (inactive)
z-score [7]: 0.021 (inactive)
z-score [8]: -0.0471 (inactive)
z-score [9]: -0.442
composite z-score [10]: -0.0203
composite z-score [11]: 0.108 (inactive)
composite z-score (XIP peptide (Xip251-270)): 0.792
z-score [12]: -1.66
z-score [13]: 2.03 (inactive)
z-score [14]: 0.351 (inactive)
z-score [15]: 0.557 (inactive)

CS(=O)(=O)CCOC(=O)C1=CC(CCCO)=CC(C2CC2)N(Cc2cc3c(cc2Br)OCO3)C=C1C(=O)OCCS(C)(=O)=O (centres undefined)
z-score [1]: 0.0423
z-score [2]: -2.22 (inactive)
z-score [3]: -0.134 (inactive)
composite z-score [4]: -1.5 (inactive)
z-score [5]: 0.118 (inactive)
z-score [6]: 0.37 (inactive)
z-score [7]: 1.17 (inactive)
z-score [8]: 0.892 (inactive)
z-score [9]: -0.0822
composite z-score [10]: 0.448
composite z-score [11]: 0.389 (inactive)
composite z-score (XIP peptide (Xip251-270)): -0.111
z-score [12]: -2.58
z-score [13]: -5.51 (inactive)
z-score [14]: -1.19 (inactive)
z-score [15]: -0.295 (inactive)

O=C1O[C@@H](c2ccccc2)[C@@H](c2ccccc2)N2[C@@H](c3ccc(OCCO)cc3)[C@]3(C(=O)Nc4ccc(C#CCCO)cc43)[C@@H](C(=O)NC[C@H](O)c3ccccc3)[C@H]12
z-score [1]: 0.148
z-score [2]: 1.49 (inactive)
z-score [3]: 0.428 (inactive)
composite z-score [4]: 1.47 (inactive)
z-score [5]: 2.78 (inactive)
z-score [6]: 2.97 (inactive)
z-score [7]: 0.968 (inactive)
z-score [8]: 1 (inactive)
z-score [9]: 0.671
composite z-score [10]: -0.0249
composite z-score [11]: 0.0796 (inactive)
composite z-score (XIP peptide (Xip251-270)): 0.822
z-score [12]: -0.271
z-score [13]: -3.67 (inactive)
z-score [14]: -0.174 (inactive)
z-score [15]: -0.317 (inactive)

CCCC=C(CCC)[C@@H](NS(=O)(=O)c1ccc(Cl)cc1)c1ccc(C(=O)OC)cc1
z-score [1]: 1.16
z-score [2]: 0.295 (inactive)
z-score [3]: 0.349 (inactive)
composite z-score [4]: -0.336 (inactive)
z-score [5]: -0.719 (inactive)
z-score [6]: -0.907 (inactive)
z-score [7]: 0.198 (inactive)
z-score [8]: -1.16 (inactive)
z-score [9]: 0.0665
composite z-score [10]: -0.122
composite z-score [11]: -0.126 (inactive)
composite z-score (XIP peptide (Xip251-270)): 0.536
z-score [12]: 0.198
z-score [13]: -1.43 (inactive)
z-score [14]: 0.47 (inactive)
z-score [15]: 0.175 (inactive)

[N-]=[N+]=NCc1ccccc1[C@@H]1OC(c2ccc(OCCCO)cc2)=N[C@]1(CCS(=O)(=O)c1ccccc1)C(=O)N1CCCCC1
z-score [1]: -0.227
z-score [2]: 0.287 (inactive)
z-score [3]: -0.814 (inactive)
composite z-score [4]: 0.667 (inactive)
z-score [5]: 0.286 (inactive)
z-score [6]: -0.0163 (inactive)
z-score [7]: -0.523 (inactive)
z-score [8]: -0.213 (inactive)
z-score [9]: -0.808
composite z-score [10]: 0.0174
composite z-score [11]: 0.603 (inactive)
composite z-score (XIP peptide (Xip251-270)): 0.772
z-score [12]: -2.23
z-score [13]: -1.6 (inactive)
z-score [14]: 0.202 (inactive)
z-score [15]: 0.161 (inactive)

COC(=O)[C@@]1(Cc2ccccc2)[C@H]2c3cc(C(=O)N(C)C)n(Cc4ccc(OC)c(OC)c4)c3C[C@H]2CN1C(=O)c1ccccc1
z-score [1]: -0.872
z-score [2]: 0.721 (inactive)
z-score [3]: -0.799 (inactive)
composite z-score [4]: -0.831 (inactive)
z-score [5]: 0.302 (inactive)
z-score [6]: 0.358 (inactive)
z-score [7]: -0.874 (inactive)
z-score [8]: -0.695 (inactive)
z-score [9]: -2.19
composite z-score [10]: -0.289
composite z-score [11]: 0.713 (inactive)
composite z-score (XIP peptide (Xip251-270)): 0.664
z-score [12]: -1.44
z-score [13]: -4.39 (inactive)
z-score [14]: 0.639 (inactive)
z-score [15]: 0.614 (inactive)

CCOC(=O)[C@H]1C/C=C/C[C@H](C(=O)OCC)C(=O)O[C@H]2[C@@H](OC)O[C@H](CO)[C@@H](OC(=O)c3ccc(Br)cc3)[C@@H]2OC1=O
z-score [1]: -0.349
z-score [2]: -0.775 (inactive)
z-score [3]: -1.77 (inactive)
composite z-score [4]: -1.88 (inactive)
z-score [5]: 0.787 (inactive)
z-score [6]: 0.807 (inactive)
z-score [7]: 0.612 (inactive)
z-score [8]: 0.485 (inactive)
z-score [9]: -2.49
composite z-score [10]: -0.283
composite z-score [11]: 0.146 (inactive)
composite z-score (XIP peptide (Xip251-270)): -0.103
z-score [12]: -1.11
z-score [13]: -1.2 (inactive)
z-score [14]: -0.0241 (inactive)
z-score [15]: 0.237 (inactive)
